Among all 370,000 compounds or so, about 3,300 (0.89%) were called active. The sample holds actives, similar compounds and a random draw of the others, so the mix is not that of the screen.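 Rule for the calls: active = activation above the mean of all tested compounds plus 3 SD, computed per campaign excluding outliers beyond control limits (cut at about 13% in these data); inactive = the rest.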
molecular target: Kallikrein-7 (Homo sapiens) (UniProt P49862); assay: proKLK7 zymogen activators, primary screen, biochemical, fluorescence intensity (AID 652039); conditions: purified proKLK7, EDANS-DABCYL substrate fluorescence; at 7 µM; stronger effect = higher value; 100% is mature enzyme control, 0% vehicle
Sequence (P49862 whole entry, looked up): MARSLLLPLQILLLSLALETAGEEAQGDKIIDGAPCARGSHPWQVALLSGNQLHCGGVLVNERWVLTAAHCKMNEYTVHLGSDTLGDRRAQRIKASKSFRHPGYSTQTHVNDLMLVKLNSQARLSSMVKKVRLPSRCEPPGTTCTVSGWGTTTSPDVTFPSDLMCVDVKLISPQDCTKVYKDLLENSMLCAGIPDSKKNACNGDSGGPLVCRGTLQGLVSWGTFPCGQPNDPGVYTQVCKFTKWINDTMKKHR

Row | Structure (SMILES) | activation
1 | COC(=O)C12C=C3CC(c4ccccc4)=C3C(=O)N1Cc1[nH]c3ccccc3c1C2 (stereo not given) | -0.28% (inactive)
2 | CC[C@@H](C)[C@H](NC(=O)CCc1c(C)c2cc3c4c(oc3c(C)c2oc1=O)CCCC4)C(=O)O | -2.12% (inactive)
3 | CN(C(=O)COc1ccccc1)c1nnc(-c2ccncc2)s1 | 15.3% (active)
4 | Cc1cc(N2CCOCC2)nc2ccc(NC(=S)N3CCN(Cc4ccccc4)CC3)cc12 | 16.8% (active)
5 | Cc1cc(C(=O)OCC(=O)N2C(C)CCCC2C)c2ccccc2n1 (stereo not given) | -1.23% (inactive)
6 | COc1ccc(C(=O)CSc2nnc(-c3cnccn3)n2-c2ccc(C)cc2)cc1 | 0.34% (inactive)
7 | O=S1(=O)c2c(cccc2N2CCSCC2)Oc2ccccc2CN1Cc1cn(Cc2ccc(F)cc2)nn1 | -2.26% (inactive)
8 | O=C1NC(c2cccc(Cl)c2)Nc2ccccc21 (stereo not given) | 13.9% (active)
9 | COc1cccc2sc3cc(NCC[C@@H]4CCCN4C)ccc3c(=O)c12 | 41.5% (active)
10 | O=c1oc2c(CN3CCCCC3)c(O)ccc2c2c1CCCCC2 | 68.2% (active)
11 | COCc1cc(=O)oc2cc(NS(=O)(=O)c3ccc(C)cc3)ccc12 | 15.2% (active)
12 | CC1(C)CN(c2ccc(-c3ccnc4ncnn34)cc2)C1=O | 29.6% (active)
13 | COC(=O)[C@]12C[C@H](CC(=O)N3CCOCC3)C(=O)N(Cc3ccc(Cl)cc3Cl)C1=C[C@H](C(C)C)O[C@@H]2C1CC1 | 0.16% (inactive)
14 | CCN1CCCC1CNC(=O)c1ccc2c(c1)NC(=O)/C(=C\c1ccccc1F)S2 (stereo not given) | 0.44% (inactive)
15 | CCC(Oc1ccccc1)C(=O)OCC(=O)Nc1c(C)nn(-c2ccccc2)c1C (stereo not given) | -0.3% (inactive)
16 | CCN(CC(=O)Nc1c(F)cccc1F)C(=O)c1ccc(-c2ccccc2)cc1 | 0.37% (inactive)
17 | O=C1OCCN1C(=O)[C@H]1[C@H](c2ccccc2)C(c2ccc(F)cc2)=NN1c1ccccc1 | -23.2% (inactive)
18 | Cc1nc(N2CCOCC2)nc2c1CCCC2 | 0.32% (inactive)
19 | COC(=O)c1c(C)c(C)nc(N)c1C#N | 33.8% (active)
20 | Cc1ccc(C2=CCN(C)C(=O)N2c2ccc(Cl)cc2)cc1 | 0.11% (inactive)
21 | CN(C)CC(=O)N[C@@H]1C[C@@H]2O[C@H](CO)CC[C@@H]2O[C@@H]1CCc1ccc(C#Cc2ccccc2)cc1 | 0.21% (inactive)
22 | Cc1ccc(-c2nn(-c3ccccc3)cc2/C=C/C(=O)Nc2cccc(S(N)(=O)=O)c2)cc1 | 302% (active)
23 | CCOc1ccc(-n2c(SCC(=O)Nc3cc(C)c(NC(=O)c4ccccc4)cc3OC)nnc2-c2cccs2)cc1 | 13.4% (active)

Row | Structure (SMILES) | activation
24 | O=C(CSc1nc2ccccc2nc1N1CCCCC1)N1CCN(S(=O)(=O)c2cccc([N+](=O)[O-])c2)CC1 | 0.08% (inactive)
25 | CCCCCCc1cc2cc(-c3nnc(-c4cccc(OC)c4)o3)c(=O)oc2cc1O | -1.12% (inactive)
26 | COc1ccc(CNC(=O)C(C)n2nc(C)c3c(C)n(-c4ccccc4)nc3c2=O)c(OC)c1 (stereo not given) | 0.01% (inactive)
27 | O=C(COc1cc(Cl)c(Cl)cc1Cl)NC(=O)NC1CCCC1 | -0.16% (inactive)
28 | O=C(NCc1cccnc1)c1cc(S(=O)(=O)N2CCOCC2)c(Cl)cc1Cl | -0.01% (inactive)
29 | CC(C)(C)C(=O)Nc1cccc(-c2ccc[nH]2)n1 | 0.15% (inactive)
30 | CCCCNC(=O)C[C@H]1C(=O)N(Cc2ccc(OC)cc2)C2=CCCC[C@@]21C(=O)OCC | -0.1% (inactive)
31 | COc1ccc(S(=O)(=O)n2cnc3ccccc32)c(C)c1 | -0.43% (inactive)
32 | O=C(CSc1nc2ccccc2n1Cc1ccccc1Cl)N/N=C\c1c[nH]c2ccccc12 | 0.56% (inactive)
33 | CC(NCc1ccco1)C(=O)N1CCCCC1 (stereo not given) | 0.56% (inactive)
34 | O=C(NCCc1c[nH]c2ccccc12)OCc1cn(-c2c(F)cccc2F)nn1 | 0.33% (inactive)
35 | Cc1ccc(-c2noc(-c3ccccc3C(=O)NCC3CCCO3)n2)cc1 (stereo not given) | 0.54% (inactive)
36 | CC(C)Oc1ccc(CCc2nnc(SCC(=O)O)n2-c2ccccc2)cc1 | 0.35% (inactive)
37 | CCC(c1nnnn1Cc1ccco1)N(CCc1ccccc1)Cc1cc2ccc(OC)cc2[nH]c1=O (stereo not given) | 21.6% (active)
38 | O=C(NC1CCCC1)C1CSCCS(=O)(=O)N1Cc1ccccc1 (stereo not given) | 0.33% (inactive)
39 | CCCCCC(=O)Nc1ccc(-c2cn3cccnc3n2)cc1 | 52.5% (active)
40 | CCOC(=O)C(=O)N(Cc1ccccc1)c1ccccc1C(=O)Nc1cc(OC)ccc1OC | 0.42% (inactive)
41 | CN(CCc1ccccn1)S(=O)(=O)c1ccc2c3c(cccc13)C(=O)N2 | 41.6% (active)
42 | O=C(Nc1nncs1)c1cccc(S(=O)(=O)N2CCCCC2)c1 | 0.4% (inactive)
43 | COP(=O)(O)CNC(=O)OCc1ccccc1 | -0.07% (inactive)
44 | Cc1ccc(Cn2cc(COC(=O)N(C)Cc3ccccc3)nn2)cc1 | 0.39% (inactive)
45 | CCOC(=O)[C@]12CCCCC/C=C\1N(Cc1ccc(OC)cc1)C(=O)[C@H]2CC(=O)N1CCOCC1 | 0.31% (inactive)
46 | COc1ccc(C2CC(c3cccs3)Nc3nnnn32)cc1 (stereo not given) | 0.65% (inactive)

Row | Structure (SMILES) | activation
47 | O=C(NCC1COc2ccccc2O1)c1ccc(NC(=O)c2cc(F)ccc2F)cc1 (stereo not given) | 1.38% (inactive)
48 | COc1ccc(CCNC(=O)CSc2nc3c([nH]2)c(=O)n(C)c(=O)n3C)cc1 | 0.4% (inactive)
49 | COc1ccc(CSc2nnc(-c3cccc(C)c3)n2C)cc1 | -0.66% (inactive)
50 | COc1cc2c(cc1OC)C(Nc1ccc(S(N)(=O)=O)cc1)=NC(C)(C)C2 | 0.68% (inactive)
51 | COc1ccc(-c2cc(-c3nnc(SCC(=O)Nc4cccc5ccccc45)n3N)[nH]n2)cc1 | 0.07% (inactive)
52 | CCOC(=O)c1c(NC(=O)NC(C)(C)C)sc2c1CCN(C)C2 | 0.12% (inactive)
53 | COC(=O)C1CN(Cc2ccc(F)cc2)CCS(=O)(=O)N1Cc1ccc(Cl)cc1 (stereo not given) | -0.13% (inactive)
54 | Cc1ccc(-n2c(SCC(=O)Nc3ccc(S(=O)(=O)Nc4nccs4)cc3)nnc2-c2ccccn2)cc1 | 0.68% (inactive)
55 | CC(=O)OC12CCCN(C1)/C(=C/c1ccncc1)C2 (stereo not given) | 0.51% (inactive)
56 | Cc1cc(C(F)(F)F)c(C#N)c(SCC(=O)NC2CC2)n1 | -0.4% (inactive)
57 | O=C(CSc1nnc(-c2cccc(Cl)c2)n1Cc1ccco1)Nc1ccc(OCc2ccccc2)cc1 | 0.41% (inactive)
58 | COc1cccc(CNC(=O)C2CCCN(c3nc4ccccc4o3)C2)c1OC (stereo not given) | 0.61% (inactive)
59 | CC(C)CNC(=O)OCc1cn(Cc2ccc(F)cc2)nn1 | -0.65% (inactive)
60 | CC(=O)Nc1ccc(S(=O)(=O)NCC(=O)OCc2cc(=O)oc3ccc4ccccc4c23)cc1 | 273% (active)
61 | COc1ccc(OCC(=O)N2CCN(C(=O)c3cccs3)CC2)cc1 | 0.07% (inactive)
62 | COc1cc(C(=O)N2CCN(C)CC2)cc(OC)c1OC | -0.27% (inactive)
63 | N#CC1=C(N)Oc2c(sc3ccccc23)C1c1ccco1 (stereo not given) | 15% (active)
64 | C=CCN1CN(S(=O)(=O)c2ccc(OC)cc2)c2nc3ccccc3nc21 | 2.35% (inactive)
65 | COc1ccc(-c2cc(-c3nnc(SCc4ccc([N+](=O)[O-])cc4)n3N)[nH]n2)cc1 | 0.29% (inactive)
66 | O=C(N1CCOCC1)N1CC[C@H]2[C@H](CCCN2Cc2ccc(F)cc2)C1 | 0.18% (inactive)
67 | C=CCN1[C@@H](Cc2ccccc2)COc2cccc(N3CCSCC3)c2S1(=O)=O | 0.85% (inactive)
68 | O=C(CSc1nnc(-c2ccccn2)n1-c1ccccc1)Nc1ccc2cn[nH]c2c1 | 0.28% (inactive)
69 | Cc1cccc(C)c1NC(=O)C(c1ccccc1)N1CC(=O)Nc2ccccc21 (stereo not given) | 16.4% (active)

Row | Structure (SMILES) | activation
70 | CCCCC(=O)Nc1ccc(C(=O)NCCCn2ccnc2)cc1 | 0% (inactive)
71 | C=CCN1C(=O)[C@@H](CC(=O)NCCCOCCCC)[C@]2(C(=O)OCC)CCCCC/C=C/12 | 0.01% (inactive)
72 | Clc1cccc(Cl)c1OCCOCCNCc1ccccc1 | -0.51% (inactive)
73 | O=C(CSc1nnc(COc2ccccc2)n1-c1ccc(Cl)cc1)Nc1ccc2c(c1)OCO2 | 0.41% (inactive)
74 | CS(=O)(=O)Nc1ccc(C(=O)N2CCCC2)cc1 | 0.41% (inactive)
75 | C=CCN1C(=O)[C@@H](CC(=O)NCCCCc2ccccc2)[C@]2(C(=O)OCC)CCCCC/C=C/12 | 0.05% (inactive)
76 | CCc1nc(Nc2ccc(NC(C)=O)cc2)c2oc3ccccc3c2n1 | 172% (active)
77 | Cc1cc(NC(=O)CCN2CCN(Cc3ccccc3)CC2)ccc1Br | 0.91% (inactive)
78 | O=C(c1ccncc1)N1CC[C@H]2[C@H](CCCN2Cc2ccc(F)cc2)C1 | 0.94% (inactive)
79 | COC(=O)[C@]12C[C@H](CC(=O)NCC34CC5CC(CC(C5)C3)C4)C(=O)N(Cc3ccc(Cl)cc3Cl)C1=C[C@H](COCc1ccccc1)O[C@@H]2C | -0.26% (inactive)
80 | Cc1nc2ccccn2c(=O)c1NC(=O)c1cccs1 | 0.03% (inactive)
81 | CN(C(=O)CCn1c(=S)oc2ccccc21)C1CCCCC1 | -0.28% (inactive)
82 | CCC(C)[C@@H](C(=O)OC)N(CCc1cn(Cc2ccccc2)nn1)S(=O)(=O)c1ccccc1Br (stereo not given in full) | 0.31% (inactive)
83 | CN(CCO)c1cccc2c1S(=O)(=O)N(Cc1cn(Cc3ccc(C(F)(F)F)cc3)nn1)Cc1ccccc1O2 | 1.21% (inactive)
84 | Cc1cccc(NC(=O)/C=C/c2ccc3c(c2)OCO3)n1 | 6.43% (inactive)
85 | CNc1cncc(-c2cccc(C(=O)N3CCOCC3)c2)n1 | 49.4% (active)
86 | CCOC(=O)COc1cc(OCC(=O)OCC)c2c(=O)cc(-c3ccccc3)oc2c1 | 13.1% (active)
87 | CCc1nc(Nc2ccc3nccnc3c2)c2oc3ccccc3c2n1 | -2.9% (inactive)
88 | COc1ccc(-n2c(SCC(=O)OC(C)C)nnc2-c2ccccn2)cc1 | -0.5% (inactive)
89 | C[C@@H](Nc1nc(-c2ccccc2)nc2c1oc1ccccc12)C(=O)O | -0.64% (inactive)
90 | Cc1oc2nc(SCC(=O)Nc3ccc(S(N)(=O)=O)cc3)nc(NC(=O)c3ccccc3)c2c1C | 16.3% (active)

— PubChem BioAssay AID652039 (The Scripps Research Institute Molecular Screening Center, 2013)
